Measurements taken from PubChem BioAssay AID2158 (National Center for Advancing Translational Sciences (NCATS), 2009).
Several values for one entry are separate records, joined by “and”; a condition that tells them apart may be missing. Equal values may be shown once. Records with an inconclusive call do not appear. Activity calls are given as the source filed them. Calls follow the shape of the dose curve; as a rule, active = well fitted inhibition curve with a large enough effect; inconclusive = small, poorly fitted or top-dose-only effect; inactive = no such curve, though single readings can be large or run the other way.

biological target: Cruzipain (Trypanosoma cruzi) (UniProt P25779); experiment: Confirmation qHTS Assay for Inhibitors of Cruzain; conditions: purified cruzain, Z-FR-AMC fluorescence, 0.01% Triton; also: nearly all actives have a fitted effect of over 40% in size;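 as to activity change, negative = inhibition: plate controls were uninhibited enzyme control for no effect and buffer wells lacking enzyme for full effect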
Experimental: Cruzain is a cysteine protease from the tropical parasite Trypanosoma cruzi. This assay protocol is a follow-up and confirmation of related AID 1478 (qHTS Assay for Promiscuous and Specific Inhibitors of Cruzain -- with detergent). Cruzain was assayed by the use of fluorogenic coumarin-based substrate Z-FR-AMC: proteolytic cleavage releases AMC, whose fluorescence is measured at 360 nm excitation and 450 nm emission. Purified cruzain was supplied by the labs of Prof. James McKerrow and Brian Shoichet, UC San Francisco. This assay had 0.01% Triton X-100 concentration. See following references for additional details: Jadhav A, et al. J Med Chem. 2010 Jan 14;53(1):37-51. Mott BT, et al. J Med Chem. 2010 Jan 14;53(1):52-60. Assay Provider: Shoichet, Brian; University of California, San Fancisco Screening Center PI: Austin, C.P. Screening Center: NIH Chemical Genomics Center [NCGC]
Buffer: 100 mM Sodium Acetate, pH 5.5, 5 mM DTT, Triton X-100 concentration: 0.01%. Reagents/Controls: Buffer in columns 3 and 4 as negative control (no enzyme). Substrate solution: 2 uM final concentration of Z-FR-AMC (catalog number I-1160, Bachem) dispensed throughout the plate. Enzyme: 1.5 nM Cruzain final concentration in columns 1, 2, 5-48. Column 1 is neutral (100% activity). Column 2 contained titration of covalent inhibitor K11777, starting concentration 1 mM, then 1:2 dilution in duplicate). Assay Steps: Three uL of enzyme or buffer were dispensed to 1536-well Greiner black solid bottom plates. Compounds and controls (23 nL) were transferred via Kalypsys PinTool. The plates were incubated for 15 min at room temperature, and then 1 uL of substrate solution was added to start the reaction. The plates were immediately transferred to and read 4 times every 30 seconds for 2 min on ViewLux High-throughput CCD imager (Perkin-Elmer) using 360 nm excitation and 450 nm emission fluorescence protocol. The fluorescence intensity difference between the third and the first time points (time lapse of 60 seconds) was used to compute reaction progress.
Potency is read from the fitted curve at half-maximal effect.

Sequence of Cruzipain (Trypanosoma cruzi) (P25779 123-467 limits assumed): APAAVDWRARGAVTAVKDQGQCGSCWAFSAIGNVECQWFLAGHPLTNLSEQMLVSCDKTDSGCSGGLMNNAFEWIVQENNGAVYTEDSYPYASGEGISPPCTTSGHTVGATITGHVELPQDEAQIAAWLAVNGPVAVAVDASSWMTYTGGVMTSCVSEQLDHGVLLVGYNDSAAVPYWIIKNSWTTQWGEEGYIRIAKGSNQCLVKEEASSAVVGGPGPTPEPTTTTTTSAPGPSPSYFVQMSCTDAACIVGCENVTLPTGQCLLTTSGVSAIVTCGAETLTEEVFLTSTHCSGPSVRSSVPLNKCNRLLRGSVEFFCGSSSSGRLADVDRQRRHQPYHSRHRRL

| SMILES | Potency | activity change, negative = inhibition |
| --- | --- | --- |
| O=C1NN(c2ccc(Cl)c(Cl)c2)C(=O)/C1=C/c1cccc(OC(=O)c2cccs2)c1 | 35.5 µM (active) |  |
| Cc1ccc2[nH]c(=O)c(CN(CCO)Cc3nnnn3Cc3ccccc3)cc2c1 |  | -1.03% (inactive) |
| CCOc1nc(C#N)nc(N2CCCCC2)n1 | 2.51 µM (active) and 3.55 µM (active) |  |
| Cc1ccc2[nH]c(=O)c(CN(Cc3ccccc3)Cc3nnnn3Cc3ccco3)cc2c1 |  | -19.4% (inactive) |
| CC[C@@H](C)[C@H](NC(=O)OC(C)(C)C)c1nnc(S(=O)(=O)Cc2cc(C)ccc2C)o1 | 14.1 µM (active) |  |
| CCn1nc(-c2ccccc2C)nc2c(=O)n(C)c(=O)nc1-2 | 0.631 µM (active) |  |
| O=C(CNC(=O)c1ccccc1)OCC(=O)c1ccc2ccccc2c1 | 15.8 µM (active) |  |
| COc1ccc(Nc2nc(C#N)nc(NC3CCCC3)n2)cc1 | 0.447 µM (active) |  |
| COc1ccccc1CCNC(=O)CNC(=O)c1ccc2ccccc2c1 |  | -7.19% (inactive) |
| Cc1ccc(CN(Cc2cc3cc4c(cc3[nH]c2=O)OCCO4)Cc2nnnn2Cc2ccco2)cc1 |  | -25.4% (inactive) |
| CCCn1c2ccc(F)cc2c2nnc(SCCN3CCCCC3)nc21 | 12.6 µM (active) |  |
| COc1ccc(OC)c(C(=O)COC(=O)CNC(=O)C2CCCCC2)c1 | 7.08 µM (active) |  |
| O=C(Nc1ccccc1)c1ccc(-n2nncc2-c2ccccc2)cc1 |  | -11.6% (inactive) |
| COc1ccccc1-c1nn2c(-c3cc(-c4ccccc4)n[nH]3)nnc2s1 |  | -18.8% (inactive) |
| Cc1ccccc1OCC(=O)NCC(=O)OCC(=O)c1ccc2ccccc2c1 | 14.1 µM (active) |  |
| N#CN1CCC(NC(=O)c2ccc(F)cc2)CC1 |  | 0.471% (inactive) |
| CCOC(=O)C(C(=O)OCC)N(C#N)c1nc(SC)nc(N(C)C)n1 | 5.01 µM (active) |  |
| O=C(NCc1ccc2c(c1)OCO2)c1ccc2c(c1)N(Cc1cccc(Cl)c1)C(=O)c1ccccc1S2 |  | 3.57% (inactive) |
| Cc1ccc(C)c(-c2csc(-c3c(N)c(C(=O)c4ccc5c(c4)OCO5)n4ccccc34)n2)c1 |  | -1.82% (inactive) |

| SMILES | Potency | activity change, negative = inhibition |
| --- | --- | --- |
| COc1ccc(S(=O)(=O)NC2CCN(C#N)CC2)cc1 |  | -4.94% (inactive) |
| CC(C)(C)OC(=O)Cc1nnc(-c2cc3ccccc3[nH]2)s1 |  | -10.9% (inactive) |
| O=C(Nc1ccc(N2CCCC2)cc1)c1ccc(Br)o1 |  | -25% (inactive) |
| COc1ccc(-c2nn3c(-c4cc(-c5ccccc5)n[nH]4)nnc3s2)cc1 |  | -14.7% (inactive) |
| O=C(Cc1nnc(-c2cc3ccccc3[nH]2)s1)Nc1cc(C(F)(F)F)ccc1Cl |  | -8.66% (inactive) and 1.72% (inactive) |
| CCNC(=O)c1ccc2nc(-c3ccccc3)c(-c3ccccc3)nc2c1 |  | -14.3% (inactive) |
| C(/Oc1ccccc1)=C1\Nn2c(nnc2-c2cc(-c3ccccc3)n[nH]2)S1 |  | -9.74% (inactive) and -7.34% (inactive) |
| C=CCn1c(SCC(=O)Nc2cc3oc4ccccc4c3cc2OC)nnc1-c1cnccn1 |  | -11.8% (inactive) |
| CN(C)CCCNS(=O)(=O)c1ccc(N2CCC(c3ccc(Cl)cc3)=N2)cc1 |  | -28.4% (inactive) |
| CC1CN(c2oc(-c3cccs3)nc2C#N)CC(C)O1 (stereo not given) |  | -79.4% (inactive) |
| COc1ccc(C(F)(F)F)cc1NC(=O)C(OC(=O)CNC(=O)c1ccccc1)c1ccccc1 (stereo not given) | 14.1 µM (active) |  |
| N#Cc1nc(Nc2ccc(-c3ccccc3)cc2)nc(NC2CCCC2)n1 | 3.98 µM (active) |  |
| O=C(NCCc1nc2ccccc2n1CCOc1cccc2ccccc12)C1CCCCC1 |  | -11.4% (inactive) |
| N#Cc1nc(Nc2cc(F)cc(F)c2)nc(Nc2cc(F)cc(F)c2)n1 | 0.0794 µM (active) |  |
| O=C(NCCc1nc2ccccc2[nH]1)c1cc([N+](=O)[O-])cc([N+](=O)[O-])c1 | 0.794 µM (active) |  |
| O=C(Nc1cc(C(F)(F)F)ccc1Cl)C(O)Cc1ccccc1 (stereo not given) |  | -18.4% (inactive) |
| Nc1ccc2c(c1)C(=O)C(=O)c1ccccc1-2 |  | -54.3% (inactive) |
| c1ccc(CNCc2nnc(-c3cc4ccccc4[nH]3)s2)cc1 |  | -7.37% (inactive) |
| COc1ccccc1OCCn1c(CCNC(=O)C2CCCCC2)nc2ccccc21 | 1.41 µM (active) |  |
| COc1ccc2[nH]c3c(NCCN4CCCCC4)ncnc3c2c1 | 12.6 µM (active) |  |
